Measured values taken from the supplement of paper PMC11732987, “Enantioselective OTUD7B fragment discovery through chemoproteomics screening and high-throughput optimisation” (Communications Chemistry, 2025).

Assays:
Assay in all cases: log2 ratio of Biotin-Ahx-Ub-VS probe labelling (fragment/DMSO); higher = less target engagement (more negative = stronger competition), active = hit call of the paper (q ≤ 0.05, log2 ratio ≤ -1)
Conditions in all cases: compound concentration: 200 uM; treatment time: 3 h
USP19 = target: T1, USP19 (UniProt O94966)
T1 sequence (whole entry): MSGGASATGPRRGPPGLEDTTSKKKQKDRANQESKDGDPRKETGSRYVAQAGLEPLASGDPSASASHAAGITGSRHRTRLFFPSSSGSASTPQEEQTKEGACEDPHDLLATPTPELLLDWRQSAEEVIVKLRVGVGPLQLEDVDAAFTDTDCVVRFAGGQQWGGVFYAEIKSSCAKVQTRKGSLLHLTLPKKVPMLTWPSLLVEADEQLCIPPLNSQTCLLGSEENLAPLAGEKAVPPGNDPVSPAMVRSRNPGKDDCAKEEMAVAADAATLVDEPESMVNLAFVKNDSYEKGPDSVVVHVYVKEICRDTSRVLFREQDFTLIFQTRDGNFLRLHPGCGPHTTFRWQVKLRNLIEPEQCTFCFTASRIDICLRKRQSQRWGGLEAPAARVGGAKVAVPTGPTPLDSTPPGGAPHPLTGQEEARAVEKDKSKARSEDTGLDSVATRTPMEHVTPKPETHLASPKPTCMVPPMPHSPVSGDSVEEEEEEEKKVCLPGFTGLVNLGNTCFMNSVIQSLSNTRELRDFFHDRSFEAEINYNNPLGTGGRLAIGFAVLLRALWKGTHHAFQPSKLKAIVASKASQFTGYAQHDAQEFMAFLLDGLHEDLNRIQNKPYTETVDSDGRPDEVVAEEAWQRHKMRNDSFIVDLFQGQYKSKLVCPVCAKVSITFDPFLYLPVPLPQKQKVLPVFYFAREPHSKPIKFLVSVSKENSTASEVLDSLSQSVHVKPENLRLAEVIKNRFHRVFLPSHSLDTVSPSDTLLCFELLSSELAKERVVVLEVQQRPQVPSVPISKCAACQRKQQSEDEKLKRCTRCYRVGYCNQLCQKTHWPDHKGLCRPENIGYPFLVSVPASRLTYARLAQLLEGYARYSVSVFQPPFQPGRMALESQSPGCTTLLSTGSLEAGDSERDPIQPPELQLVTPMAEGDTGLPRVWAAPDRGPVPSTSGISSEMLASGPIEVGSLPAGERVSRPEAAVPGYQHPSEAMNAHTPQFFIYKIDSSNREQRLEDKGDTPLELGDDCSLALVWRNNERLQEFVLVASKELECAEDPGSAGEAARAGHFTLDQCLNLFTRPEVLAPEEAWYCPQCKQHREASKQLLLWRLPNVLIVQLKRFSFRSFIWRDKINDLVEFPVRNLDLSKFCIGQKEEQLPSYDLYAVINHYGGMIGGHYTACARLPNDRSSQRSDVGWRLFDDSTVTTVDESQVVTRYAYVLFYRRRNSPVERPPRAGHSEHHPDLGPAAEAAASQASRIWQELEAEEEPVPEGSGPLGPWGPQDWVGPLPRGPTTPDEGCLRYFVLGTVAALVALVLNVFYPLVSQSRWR
How it was run: (§1)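 Global-median-normalised Spectronaut label-free quantities were compared by unpaired t-test, and values are average log2 ratios of fragment over vehicle. Only proteins with ≥2 unique peptides were used. HEK293T lysate (495 µg per sample) was treated in triplicate with fragment at 200 µM or vehicle for 3 h and then with Biotin-Ahx-Ub-VS at 0.5 µM final for 1 h. Labelled DUBs were then NeutrAvidin-enriched, digested with LysC and trypsin, and run by diaPASEF LC-MS/MS.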

USP22 = target: T2, USP22 (UniProt Q9UPT9)
T2 sequence (whole entry): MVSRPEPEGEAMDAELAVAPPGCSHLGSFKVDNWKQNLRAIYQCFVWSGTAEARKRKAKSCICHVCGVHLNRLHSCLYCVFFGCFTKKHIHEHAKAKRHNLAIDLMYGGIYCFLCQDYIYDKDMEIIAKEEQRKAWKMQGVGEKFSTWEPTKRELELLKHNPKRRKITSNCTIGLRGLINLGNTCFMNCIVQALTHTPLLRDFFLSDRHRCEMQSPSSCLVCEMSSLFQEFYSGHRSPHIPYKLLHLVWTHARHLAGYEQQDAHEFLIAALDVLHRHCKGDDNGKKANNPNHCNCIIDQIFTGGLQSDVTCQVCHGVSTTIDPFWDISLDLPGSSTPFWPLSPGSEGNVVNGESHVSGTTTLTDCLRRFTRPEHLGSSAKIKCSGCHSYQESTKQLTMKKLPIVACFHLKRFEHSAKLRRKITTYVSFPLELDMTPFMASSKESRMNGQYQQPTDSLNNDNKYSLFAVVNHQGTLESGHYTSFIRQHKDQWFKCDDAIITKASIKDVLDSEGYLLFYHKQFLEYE
How it was run: as §1

USP24 = USP24 (UniProt Q9UPU5)
How it was run: as §1

USP25 = target: T3, USP25 (UniProt Q9UHP3)
T3 sequence (whole entry): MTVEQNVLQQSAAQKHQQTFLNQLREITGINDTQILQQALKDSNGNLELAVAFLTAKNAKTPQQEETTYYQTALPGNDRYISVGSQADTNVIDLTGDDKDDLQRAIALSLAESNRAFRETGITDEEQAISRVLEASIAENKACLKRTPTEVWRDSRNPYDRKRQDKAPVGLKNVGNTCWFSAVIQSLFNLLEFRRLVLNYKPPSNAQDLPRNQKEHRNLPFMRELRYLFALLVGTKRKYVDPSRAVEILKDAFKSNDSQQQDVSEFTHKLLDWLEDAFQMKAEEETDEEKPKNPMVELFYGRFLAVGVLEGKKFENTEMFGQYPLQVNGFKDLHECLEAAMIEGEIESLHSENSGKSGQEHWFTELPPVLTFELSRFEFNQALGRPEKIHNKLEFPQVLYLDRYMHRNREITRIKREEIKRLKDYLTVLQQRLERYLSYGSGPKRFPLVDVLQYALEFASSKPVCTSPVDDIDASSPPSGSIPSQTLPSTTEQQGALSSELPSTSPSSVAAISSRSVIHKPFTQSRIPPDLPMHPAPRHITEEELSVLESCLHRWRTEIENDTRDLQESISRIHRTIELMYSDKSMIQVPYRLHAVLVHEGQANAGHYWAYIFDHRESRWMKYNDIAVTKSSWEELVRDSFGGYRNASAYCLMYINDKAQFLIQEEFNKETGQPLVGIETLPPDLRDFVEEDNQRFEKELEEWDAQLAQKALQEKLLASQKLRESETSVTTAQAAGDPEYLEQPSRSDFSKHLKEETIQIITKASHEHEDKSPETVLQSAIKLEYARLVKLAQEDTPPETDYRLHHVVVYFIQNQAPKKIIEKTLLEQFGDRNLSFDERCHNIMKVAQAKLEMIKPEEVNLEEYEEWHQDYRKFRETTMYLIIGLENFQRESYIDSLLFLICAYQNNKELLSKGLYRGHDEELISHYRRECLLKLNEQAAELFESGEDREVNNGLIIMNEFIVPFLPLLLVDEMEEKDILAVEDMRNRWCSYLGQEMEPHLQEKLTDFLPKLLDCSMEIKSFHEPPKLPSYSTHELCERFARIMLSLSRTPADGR
How it was run: as §1

USP28 = target: T4, USP28 (UniProt Q96RU2)
T4 sequence (whole entry): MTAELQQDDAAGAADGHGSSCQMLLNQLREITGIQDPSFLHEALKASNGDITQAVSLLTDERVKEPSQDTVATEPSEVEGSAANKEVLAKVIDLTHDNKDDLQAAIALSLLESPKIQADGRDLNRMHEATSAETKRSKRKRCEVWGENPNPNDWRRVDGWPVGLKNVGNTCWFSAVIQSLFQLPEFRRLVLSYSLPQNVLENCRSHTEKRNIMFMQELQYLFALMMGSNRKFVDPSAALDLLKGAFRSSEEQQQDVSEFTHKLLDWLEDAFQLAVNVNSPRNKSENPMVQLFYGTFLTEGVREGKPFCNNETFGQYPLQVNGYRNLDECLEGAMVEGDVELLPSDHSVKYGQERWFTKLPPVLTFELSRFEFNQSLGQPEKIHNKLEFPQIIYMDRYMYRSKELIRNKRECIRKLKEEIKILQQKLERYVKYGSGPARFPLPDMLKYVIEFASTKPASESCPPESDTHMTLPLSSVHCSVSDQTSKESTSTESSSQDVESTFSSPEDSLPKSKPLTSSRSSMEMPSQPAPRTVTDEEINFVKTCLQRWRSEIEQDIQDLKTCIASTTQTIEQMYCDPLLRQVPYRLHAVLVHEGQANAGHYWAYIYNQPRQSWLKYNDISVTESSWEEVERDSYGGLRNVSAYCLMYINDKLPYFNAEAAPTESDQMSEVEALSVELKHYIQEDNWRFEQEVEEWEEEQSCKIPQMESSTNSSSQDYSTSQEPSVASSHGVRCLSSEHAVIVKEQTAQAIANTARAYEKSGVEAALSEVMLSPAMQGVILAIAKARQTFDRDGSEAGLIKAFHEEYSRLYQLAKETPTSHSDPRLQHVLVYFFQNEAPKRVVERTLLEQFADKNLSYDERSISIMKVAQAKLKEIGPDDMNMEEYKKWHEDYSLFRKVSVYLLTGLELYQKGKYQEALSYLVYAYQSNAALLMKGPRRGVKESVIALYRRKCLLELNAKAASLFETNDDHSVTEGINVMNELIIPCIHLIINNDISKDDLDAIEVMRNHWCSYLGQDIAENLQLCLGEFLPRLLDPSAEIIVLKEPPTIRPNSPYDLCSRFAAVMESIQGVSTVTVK
How it was run: as §1

Measured: log2 ratio of Biotin-Ahx-Ub-VS probe labelling

Sequence of USP24 (Q9UPU5 whole entry): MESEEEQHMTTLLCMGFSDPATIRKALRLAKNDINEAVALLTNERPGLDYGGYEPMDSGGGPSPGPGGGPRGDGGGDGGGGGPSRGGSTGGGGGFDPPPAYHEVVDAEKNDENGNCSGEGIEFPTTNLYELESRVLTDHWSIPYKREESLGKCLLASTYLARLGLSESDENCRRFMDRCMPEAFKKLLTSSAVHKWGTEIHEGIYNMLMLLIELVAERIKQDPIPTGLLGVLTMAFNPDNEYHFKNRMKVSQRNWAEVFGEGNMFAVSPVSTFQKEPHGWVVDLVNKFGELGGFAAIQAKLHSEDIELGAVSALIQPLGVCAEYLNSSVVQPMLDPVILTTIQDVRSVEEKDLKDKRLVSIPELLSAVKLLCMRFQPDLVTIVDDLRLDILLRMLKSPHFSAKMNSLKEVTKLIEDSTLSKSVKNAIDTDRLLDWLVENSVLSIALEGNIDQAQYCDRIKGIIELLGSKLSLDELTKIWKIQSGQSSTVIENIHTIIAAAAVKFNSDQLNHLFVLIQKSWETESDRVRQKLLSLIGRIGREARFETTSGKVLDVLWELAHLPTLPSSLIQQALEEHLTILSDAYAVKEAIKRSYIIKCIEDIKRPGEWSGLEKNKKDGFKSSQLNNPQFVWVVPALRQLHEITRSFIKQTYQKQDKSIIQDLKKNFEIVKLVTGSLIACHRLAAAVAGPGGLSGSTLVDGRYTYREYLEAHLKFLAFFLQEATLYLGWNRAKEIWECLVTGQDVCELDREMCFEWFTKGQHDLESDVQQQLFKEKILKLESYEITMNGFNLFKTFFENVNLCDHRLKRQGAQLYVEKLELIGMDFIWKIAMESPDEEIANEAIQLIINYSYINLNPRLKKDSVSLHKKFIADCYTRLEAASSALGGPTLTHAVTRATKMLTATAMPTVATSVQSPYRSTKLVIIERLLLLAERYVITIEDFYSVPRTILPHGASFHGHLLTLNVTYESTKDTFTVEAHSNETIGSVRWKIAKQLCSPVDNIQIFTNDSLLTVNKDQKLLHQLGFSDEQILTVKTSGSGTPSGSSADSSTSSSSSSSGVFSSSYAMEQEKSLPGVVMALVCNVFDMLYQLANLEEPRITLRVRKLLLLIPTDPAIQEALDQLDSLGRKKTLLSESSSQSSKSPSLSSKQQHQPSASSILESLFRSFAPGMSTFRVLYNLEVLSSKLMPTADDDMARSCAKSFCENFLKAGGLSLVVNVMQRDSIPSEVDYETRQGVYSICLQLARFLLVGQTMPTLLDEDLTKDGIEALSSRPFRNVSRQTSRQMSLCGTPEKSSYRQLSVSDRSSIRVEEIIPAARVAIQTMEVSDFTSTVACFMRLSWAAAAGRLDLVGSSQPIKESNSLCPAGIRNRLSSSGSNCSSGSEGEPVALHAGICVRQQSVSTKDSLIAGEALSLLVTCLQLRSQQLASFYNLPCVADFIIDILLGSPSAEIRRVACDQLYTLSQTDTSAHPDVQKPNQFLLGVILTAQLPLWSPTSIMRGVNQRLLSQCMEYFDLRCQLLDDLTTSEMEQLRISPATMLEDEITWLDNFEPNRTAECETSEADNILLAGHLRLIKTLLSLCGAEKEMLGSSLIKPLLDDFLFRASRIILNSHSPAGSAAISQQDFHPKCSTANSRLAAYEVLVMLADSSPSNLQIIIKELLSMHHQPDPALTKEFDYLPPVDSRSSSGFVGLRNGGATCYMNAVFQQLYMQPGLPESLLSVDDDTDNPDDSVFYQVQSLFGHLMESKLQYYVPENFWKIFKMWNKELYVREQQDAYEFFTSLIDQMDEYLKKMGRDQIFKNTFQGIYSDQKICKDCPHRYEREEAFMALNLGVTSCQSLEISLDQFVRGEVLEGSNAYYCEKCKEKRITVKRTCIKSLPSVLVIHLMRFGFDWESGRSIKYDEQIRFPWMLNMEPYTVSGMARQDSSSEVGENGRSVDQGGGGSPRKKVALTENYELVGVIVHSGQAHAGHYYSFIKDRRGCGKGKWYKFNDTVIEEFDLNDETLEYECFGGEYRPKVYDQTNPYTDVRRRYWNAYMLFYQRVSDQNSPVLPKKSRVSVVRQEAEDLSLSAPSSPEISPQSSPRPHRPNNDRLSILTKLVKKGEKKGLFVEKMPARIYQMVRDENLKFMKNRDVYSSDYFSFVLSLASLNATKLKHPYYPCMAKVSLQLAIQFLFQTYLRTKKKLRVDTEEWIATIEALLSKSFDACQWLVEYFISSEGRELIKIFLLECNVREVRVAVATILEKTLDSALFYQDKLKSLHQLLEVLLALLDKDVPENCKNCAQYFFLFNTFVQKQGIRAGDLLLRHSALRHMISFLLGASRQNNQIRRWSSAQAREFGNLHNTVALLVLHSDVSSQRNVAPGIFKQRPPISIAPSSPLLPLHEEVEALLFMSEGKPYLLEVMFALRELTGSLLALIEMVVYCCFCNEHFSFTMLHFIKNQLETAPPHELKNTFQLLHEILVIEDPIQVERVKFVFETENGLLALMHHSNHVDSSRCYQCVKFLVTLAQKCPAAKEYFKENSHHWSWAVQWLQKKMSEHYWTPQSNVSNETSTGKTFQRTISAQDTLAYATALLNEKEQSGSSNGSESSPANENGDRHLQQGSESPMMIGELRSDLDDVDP

Cl.O=C(CCl)N1CC(c2ccc(Br)cn2)C1
inactive: USP19 -0.658 | USP22 -0.346 | USP24 -0.76 | USP25 -0.491 | USP28 -0.738
